The campaign covered roughly 220,000 compounds. About 370 (0.17%) were called active. Many of the other results were omitted from the sample, so actives are more common in it than they were. Values without a mark were called inactive.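 Rule for the calls: active = inhibition above the mean inhibition of all tested compounds plus 3 SD, set separately per screening campaign (cut at about 2.9% in these data); inactive = the rest.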

For the test, the target named is Eukaryotic translation initiation factor 2-alpha kinase 3 (Homo sapiens) (UniProt Q9NZJ5). Put plainly: SEAP translation reporter rise after PERK-DD activation – CHO PERK-DD cells, SEAP luminescence, HTS, PERK inhibitor project, primary screen (AID 1416).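 Note: PERK kinase domain activated by AP20187 dimerizer at 100 nM; 0% = DMSO with dimerizer and 100% = rapamycin at 8.4 µM.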 The following applies: CHO PERK-DD fusion, at 5.6 µM, active compounds read high.
Eukaryotic translation initiation factor 2-alpha kinase 3 (Homo sapiens), sequence (Q9NZJ5 whole entry, looked up, the tested form may be a part): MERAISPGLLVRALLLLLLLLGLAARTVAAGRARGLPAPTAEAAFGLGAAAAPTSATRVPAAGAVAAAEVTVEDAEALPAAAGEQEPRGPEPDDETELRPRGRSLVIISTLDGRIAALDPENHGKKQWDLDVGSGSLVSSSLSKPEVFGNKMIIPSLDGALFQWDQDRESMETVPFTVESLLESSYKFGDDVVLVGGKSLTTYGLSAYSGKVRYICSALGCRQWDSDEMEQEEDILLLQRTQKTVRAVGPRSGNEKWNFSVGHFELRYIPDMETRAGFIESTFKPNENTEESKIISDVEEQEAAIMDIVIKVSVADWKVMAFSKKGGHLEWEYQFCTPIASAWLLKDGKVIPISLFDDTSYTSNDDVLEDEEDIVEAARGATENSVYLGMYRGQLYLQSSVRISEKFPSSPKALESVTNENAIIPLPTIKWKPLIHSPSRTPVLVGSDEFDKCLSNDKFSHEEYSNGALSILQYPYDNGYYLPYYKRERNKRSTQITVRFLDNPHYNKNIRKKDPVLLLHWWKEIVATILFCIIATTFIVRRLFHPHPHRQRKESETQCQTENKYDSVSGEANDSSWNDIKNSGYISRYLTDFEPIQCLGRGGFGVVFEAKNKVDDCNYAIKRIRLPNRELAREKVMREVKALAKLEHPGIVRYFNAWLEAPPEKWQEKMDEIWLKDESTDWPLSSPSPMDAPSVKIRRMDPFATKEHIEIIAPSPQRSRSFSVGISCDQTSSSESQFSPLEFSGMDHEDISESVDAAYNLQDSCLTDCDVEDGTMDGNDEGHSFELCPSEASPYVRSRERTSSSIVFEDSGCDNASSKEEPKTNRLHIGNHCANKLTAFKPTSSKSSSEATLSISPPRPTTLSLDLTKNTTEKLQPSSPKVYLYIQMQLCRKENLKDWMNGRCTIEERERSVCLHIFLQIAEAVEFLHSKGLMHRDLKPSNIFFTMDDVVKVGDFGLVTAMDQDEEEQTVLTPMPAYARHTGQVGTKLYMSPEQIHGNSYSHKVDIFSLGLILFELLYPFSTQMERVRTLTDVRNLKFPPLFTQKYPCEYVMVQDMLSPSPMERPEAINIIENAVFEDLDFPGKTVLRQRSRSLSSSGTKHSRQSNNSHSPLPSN
`O=S(=O)(NCC1OCCc2ccccc21)c1ccccc1` (stereo unspecified): the inhibition (as a rule, the change of the read-out against control, counted positive when it falls) is 0.47%.

`COc1ccc(N2C(=O)C(Cc3ccccc3)NC2=S)cc1` (stereo unspecified): the inhibition is 0.37%.

For `Cc1cc(=O)[nH]c(N/N=C/c2c(C)nn(-c3ccccc3Cl)c2Cl)n1`, the inhibition is 0.41%.

Turning to `Cc1ccccc1C(=O)Nc1ccc(N2CCCCCC2)cc1`, the inhibition was -0.25%.

`O=[N+]([O-])c1ccc(NCCCO)c(C(F)(F)F)c1`: the inhibition is 0.52%.

On to `CC(=O)Nc1cccc(/C(C)=N/NC(=O)c2c(-c3ccccc3Cl)noc2C)c1`, for which the inhibition is -0.07%.

As for `CC(=O)NCc1ccc(S(=O)(=O)NC2CCN(Cc3ccccc3)CC2)cc1`, the inhibition was 1.04%.

Take `CC(C)N1CCC(=NNc2ccc([N+](=O)[O-])cc2S(=O)(=O)N2CCOCC2)CC1`: the inhibition was 1%.

`C=CCSc1nc(N)cc(=O)[nH]1`: the inhibition was 2.99% (active).

In the case of `O=C(Nc1cccc(F)c1)N1C2CCC1CC(O)(c1cccnc1)C2` (stereo unspecified), the inhibition was 0.63%.

Consider `NCC(=O)c1cccc2ccc[n+]([O-])c12`, for which the inhibition is -0.12%.

For `Cc1ccc(S(=O)(=O)N(Cc2ccc(Cl)cc2)c2ccccc2C(=O)NCc2cccnc2)cc1`, the inhibition was -0.82%.

On to `COc1ccc(-n2c(C)nc3c(cnn3-c3ccccc3)c2=O)cc1`, for which the inhibition is -0.16%.

For `O=C(Cn1cnc2ccccc21)N/N=C/c1ccco1`, the inhibition is -0.07%.

In the case of `CSc1ccccc1C(=O)NCc1ccccc1`, the inhibition is 1.84%.

Turning to `Cc1noc(C)c1C(=O)OCC(=O)N1CCN(S(=O)(=O)c2ccc3ccccc3c2)CC1`, the inhibition is 1.94%.

For the molecule `O=C(Nc1ccccc1)O/N=C1/CCCc2occc21`, the inhibition was 0.48%.

Turning to `O=C(CN1CCN(S(=O)(=O)c2ccc3ccccc3c2)CC1)NC(=O)NC1CCCCC1`, the inhibition is -1.71%.

As for `CN(C)S(=O)(=O)c1ccc(NC(=O)N2CCOCC2)cc1`, the inhibition is 0.79%.

Take `C=CCSc1nc2ccccc2[nH]1`: the inhibition is -0.36%.

For the molecule `COCc1c(C(=O)N/N=C/C2CC=CCC2)nnn1-c1nonc1N` (stereo unspecified), the inhibition was 0.44%.

Turning to `Cc1ccc(S(=O)(=O)Cc2cc(-c3ccc(Cl)cc3)no2)cc1`, the inhibition is 0.87%.

On to `Cc1ccc(OCc2n[nH]c(=S)n2-c2ccc(C)cc2)cc1`, for which the inhibition is 0.51%.

In the case of `O=C(Nc1cccnc1)c1cc([N+](=O)[O-])ccc1Cl`, the inhibition was 1.12%.

In the case of `COc1ccccc1N=C(C)C1=C(O)COC1=O`, the inhibition was 0.22%.

For `Cc1ccc2cc(C)c(N3CCC(C)CC3)nc2c1`, the inhibition was 1.08%.

In the case of `CN(C)/C=C(/C(=O)c1ccc(Cl)c(Cl)c1)c1nnnn1-c1ccccc1`, the inhibition was 1.85%.

`Cc1ccccc1-n1nc(C)c2cc(C(=O)NC3CC3)sc21`: the inhibition was -1.39%.

Take `CCC(C)OC(=O)C(C)Oc1ccc(-c2ccccc2)cc1` (stereo unspecified): the inhibition is -0.27%.

Turning to `Cc1ccc(NNC(=O)C2CCC2)cc1C`, the inhibition was 0.43%.

In the case of `CN(C)c1ccc(NC(=O)CSc2n[nH]c(-c3ccco3)n2)cc1`, the inhibition is -0.7%.

`NC(=O)Cc1ccc2sc(-c3ccccc3)nc2c1`: the inhibition was 0%.

Regarding `CC1CC(=S)Nc2ccccc2N1Cc1ccccc1` (stereo unspecified), the inhibition is 0.04%.

Consider `Cc1ccc2cc(/C=N/NC(=O)[C@@H]3CCCN3)c(Cl)nc2c1`, for which the inhibition is -0.87%.

Regarding `O=C(NCCc1ccc(F)cc1)c1n[nH]c2ccccc12`, the inhibition is 0.75%.

For `CCOC(=O)C1=C(C)N=C2c3ccccc3C(=O)C2C1c1ccc(Br)cc1` (stereo unspecified), the inhibition is 0.04%.

For the molecule `O=C(Nc1ccc2c(c1)C(=O)OC2)Nc1cccc2ccccc12`, the inhibition was 1.57%.

Regarding `COC(OC)c1ccnc(SCc2ccccc2Cl)n1`, the inhibition was 1.69%.

Consider `CC(=O)NCC(=O)N(Cc1ccco1)C1(C(=O)NC2CCCC2)CCCCC1`, for which the inhibition was 0.44%.

Regarding `COC(=O)CSc1nc2c(c(C3CC=CCC3)c1C#N)CCC2` (stereo unspecified), the inhibition was 0.22%.

In the case of `CCN(CC)CCNc1ccc(Cl)cc1[N+](=O)[O-]`, the inhibition was -0.09%.

Take `c1nc(COc2nsnc2N2CCOCC2)cs1`: the inhibition is 0.89%.

Turning to `COc1ccccc1CN(C)C(=O)C1(c2ccc(Cl)cc2)CC1`, the inhibition is 0.49%.

As to `O=C1CCC(=O)N1c1ccc(NCCc2ccccc2F)c([N+](=O)[O-])c1`, the inhibition is -0.58%.

Turning to `COC(=O)[C@H](C)NC(=O)Nc1ccc(OC(F)(F)F)cc1`, the inhibition is -0.1%.

For `O=[N+]([O-])c1ccc2c(c1)C(O)n1nc(-c3ccccc3)nc1S2` (stereo unspecified), the inhibition was 1.41%.

`CCOc1ccc(C(=O)NC(=S)Nc2ccc(N3CCOCC3)c(Cl)c2)cc1[N+](=O)[O-]`: the inhibition is 1.74%.

With `CCCCC(CC(C)O)c1n[nH]c(=S)n1-c1ccccc1` (stereo unspecified), the inhibition was 0.58%.

Regarding `COCCNC(=O)CN(C(=O)CCC(=O)Nc1cc(C)on1)c1ccc(C)cc1C`, the inhibition is 3.05% (active).

Consider `CC(=O)c1ccc(NC(=O)CSC(=S)N2CCCC2)cc1`, for which the inhibition was -0.15%.

Turning to `Cc1c(C=O)n(C)n(-c2ccccc2)c1=O`, the inhibition was 0.28%.

For `CC(CO)(CO)NC(=O)c1ccc(=O)[nH]n1`, the inhibition was 1.5%.

With `Cc1nc(CN2CCN(C(=O)CCc3nnc(Cc4c[nH]c5ccccc45)o3)CC2)cs1`, the inhibition is 0.14%.

In the case of `CC(NS(=O)(=O)c1ccccc1)c1n[nH]c(=S)n1-c1ccccc1` (stereo unspecified), the inhibition is 3.52% (active).

As for `O=[N+]([O-])c1ccc2c(c1)C(N1CCOCC1)/C(=C/C1(O)CCCCC1)O2` (stereo unspecified), the inhibition is -1.29%.

For the molecule `CC(=O)NC(Cc1ccc(F)c(F)c1)C(=O)NC1CCN(C(=O)c2ccc(C)cc2)CC1` (stereo unspecified), the inhibition was 0.06%.

Consider `Cc1cc(NC(=O)COC(=O)COc2ccc(Cl)cc2C)c([N+](=O)[O-])cc1C`, for which the inhibition is 0.97%.

In the case of `O=c1c2sccc2nc(SCc2cc(=O)n3ccccc3n2)n1-c1ccc(Br)cc1`, the inhibition is -1.2%.

Consider `COc1c(N2CCN(C(=S)Nc3ccccc3F)C(C)C2)c(F)cc2c(=O)c(C(=O)O)cn(C3CC3)c12` (stereo unspecified), for which the inhibition was 1.87%.

With `COc1ccc2[nH]c(=O)c(CNc3ccc(C)c(C)c3)cc2c1`, the inhibition was 0.88%.

For the molecule `CC(C)N(C(=O)CSc1nc(COc2ccccc2)nc2ccccc12)C(C)C`, the inhibition was 0.48%.

Values taken from PubChem BioAssay AID1416 (The Scripps Research Institute Molecular Screening Center, 2008).
